Screens: PubChem, National Center for Advancing Translational Sciences (NCATS)
KB-V1 MDR tox: kills drug-selected multidrug resistant KB-V1 cells; KB-V1 MDR cells viability, CellTiter-Glo, 72 h; Potency, µM (series often up to 46.1 µM), actives largely listed as cytotoxic; hit rate 3.4% among 400,000; AID 1347076; further: on the % scale 0 is the no-effect control and ±100 the full control effect; nearly all actives have a fitted effect of over 60% in size
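Cytotoxicity via CellTiter-Glo luminescence after 72 h compound exposure at 37 degrees C. Cells: drug-selected KB-V1 line, DMEM phenol-red free plus 10% FBS. Compounds tested at multiple concentrations; normalized data fitted to concentration-effect curves.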
MCF10A rerep: DNA re-replication induction in MCF 10a cells; MCF 10A DNA re-replication, Hoechst nuclear intensity, 48 h; Potency, µM (series often up to 46.1 µM), without a hit: at the highest dose activity, positive = re-replication, usual class: activators; hit rate 2.9% among 350,000; further: % of control where 0% means no effect; nearly all actives have a fitted effect of over 50% in size
HT1080-NT tox: kills 2HG-producing HT-1080-NT fibrosarcoma cells | HT-1080-NT fibrosarcoma viability, CellTiter-Glo ATP luminescence, 48 h | Potency, µM (top dose mostly 46.1 µM), without a hit: top-dose activity, negative = less viability, hits mostly cytotoxic | hit rate 1.6% among 360,000;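 further: NT is the 2HG producing partner of a matched IDH1 knockdown line; 0% = DMSO-treated cells and -100% = media-only wells without cells; nearly all actives have a fitted effect of over 55% in size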
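750 cells/well, RPMI + 5% FBS; 2 h settle, compound pin-transfer, 48 h at 37 degrees C. CellTiter-Glo 10 min RT, luminescence. Normalized to DMSO and media-only wells.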
HT1080 IDH1KD tx: HT-1080 IDH1 knockdown cell toxicity (counter line); HT-1080 IDH1 knockdown viability, ATP luminescence, 48 h; Potency, µM (top dose mostly 46.1 µM), inactives show at the top dose activity, negative = toxicity, actives largely listed as cytotoxic; hit rate 2% among 360,000;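 further: 0% = DMSO wells and -100% = cell-free medium wells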
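In this qHTS, HT-1080 cells depleted of IDH1 are exposed for 48 h at 37 °C to compound titrations. Toxicity is scored from CellTiter-Glo luminescence, with DMSO as full viability and medium alone as none.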
SW480 rerep: inducers of DNA re-replication in SW480 colon cancer cells; SW480 DNA re-replication, Hoechst DNA content imaging, 48 h; hit rate 1.8% among 340,000; Potency, µM (doses to about 46.1 µM), for inactives: at the top dose re-replication activation, hits mostly activators; AID 624297; further: % of control where 0% means no effect; nearly all actives have a fitted effect of over 55% in size
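250 cells/well; 23 nL cpd via pin tool; 48 hr, 37 C, 5% CO2; Hoechst 40 min; imager read of total nuclear intensity, ex 405/em 500-530 nm.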
KB-3-1 cytotox: KB-3-1 parental cell cytotoxicity | KB-3-1 viability, CellTiter-Glo ATP luminescence, 72 h | Potency, µM (highest dose often 46.1 µM), most hits filed as cytotoxic | hit rate 1.4% among 400,000; further: on the % scale 0 is the no-effect control and ±100 the full control effect; nearly all actives have a fitted effect of over 60% in size
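Cells are dispensed, compounds pinned in, plates held at 37 °C for 72 h, then CellTiter-Glo is added and luminescence read after 10 minutes. Cell line: parental KB-3-1 in phenol-red-free DMEM, 10% FBS.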
* marks the source's active call; other numbers are inactive results; i = inactive; ? = inconclusive; nt = no result given; [ ] = remark or other dose. Shown are actives, neighbours in structure and some others; about 8% of the full set was active somewhere. The call rests on the fitted dose curve; in most records, active means well fitted curve in the direction sought with a large enough effect; inconclusive means small, poorly fitted or top-dose-only effect, or another doubt; inactive means no such curve, though single readings can be large; an effect the other way counts as inactive or inconclusive. Potency means the concentration at half of the fitted maximal effect.

SMILES | KB-V1 MDR tox | MCF10A rerep | HT1080-NT tox | HT1080 IDH1KD tx | SW480 rerep | KB-3-1 cytotox
CN1C[C@@H]2C(c3ccccc3)C3(c4ccc(C#N)cc4)CC2(C3)[C@H]1c1ccccc1 (stereo partly drawn) | i | 5.2µM* | -8% | 0% | -18% | i
Cc1ccc(CSC2=NC(C)(C)Nc3ccccc32)c(C)c1 | i | nt | nt | nt | nt | i
COC(=O)c1cccc(NC(=O)C23CC4CC(C2)CC(n2cncn2)(C4)C3)c1 | 21µM* | -2% | -2% | -1% | -10% | i
Cc1nnc(N2CCN(C(=O)Nc3cc(F)ccc3F)CC2)c2nn(-c3ccc(Cl)cc3)c(C)c12 | ? | nt | nt | nt | nt | i
CCCCNC(=O)c1ccc(CS(=O)(=O)c2ccc(OC)cc2)o1 | i | -6% | -7% | -9% | 6% | i
CCCC(=O)NC(=S)Nc1cccc(Cl)c1N1CCCCC1 | 18µM* | ? | 5µM* | 10µM* | 15% | ?
CCCSCCCNC(=O)CN1C(=O)COc2ccc(S(=O)(=O)N3CCC(C)CC3)cc21 | ? | nt | nt | nt | nt | i
COc1ccc(C(=O)c2c(C(F)(F)F)oc3c2C(=O)c2ccccc2C3=O)cc1OC | 9.2µM* | ? | 9.2µM* | ? | 0.73µM* | 9.2µM*
S=C(Nc1ccc(Cl)cc1)c1nc2ccccc2[nH]1 | 5.2µM* | ? | ? | ? | nt | ?
Cc1ccc(-n2ncc3c(NC4CCCCC4)ncnc32)cc1Cl | i | nt | nt | nt | nt | i
CCCCNc1ncnc2c1cnn2-c1ccc(Cl)cc1 | ? | ? | 12µM* | 9.2µM* | 8.2µM* | 1.6µM*
O=C(CNc1ccccc1)N/N=C/c1c(O)ccc2ccccc12 | i | ? | 10µM* | 12µM* | ? | 16µM*
COc1cc(C2CC(c3cccnc3)=NN2c2ccc(F)cc2)cc(OC)c1OC (stereo not drawn) | i | ? | -1% | 0% | 8.2µM* | i
COc1cc(CNc2nc(C)c([N+](=O)[O-])c(C)c2C#N)cc(OC)c1 | 7.3µM* | 6% | -1% | -1% | 18% | ?
N[C@H](Cc1ccc(O)c(O)c1)C(=O)O | nt | -6% | nt | nt | -16% | nt
Cc1cccc(-c2nn3c(=O)cc(CN4CCN(S(=O)(=O)c5ccc(Cl)cc5)CC4)nc3s2)c1 | i | nt | nt | nt | nt | i
Cc1ccc(C(C)C)c(OCCCN(C)Cc2ccccc2)c1 | 12µM* | 23µM* | -22% | ? | ? | i
CC(=O)N1c2nc(C(C)C)nn2C2(CCCCC2)[C@@H]2CCCC[C@@H]21 | i | nt | nt | nt | nt | i
Brc1cccc[n+]1Cc1ccccc1C[n+]1ccccc1Br | i | nt | nt | nt | nt | i
Cc1ccc2[nH]c(=O)c(CN(CCCO)C(C)c3nnnn3Cc3ccco3)cc2c1 (stereo not drawn) | i | 2% | -1% | 1% | -121% | i
CCCN1CNc2c(c(=O)[nH]c(=S)n2CCc2ccccc2C)C1 | nt | nt | 12% | 22% | nt | nt
O=C(COC(=O)c1ccc(N2CCOCC2)c([N+](=O)[O-])c1)Nc1ccc2c(c1)OCO2 | 8.2µM* | -2% | ? | 26% | 0% | ?
Cc1ccc2c(c1)N(S(=O)(=O)c1cc(-c3onc(C)c3C)ccc1C)CCO2 | ? | 6% | ? | ? | ? | 23µM*
CC(=O)c1cccc(N=C2NC(=O)CS2)c1 | 6.5µM* | 1% | 8% | 9% | -5% | i
Cc1ccc(C(=O)O)cc1Nc1nc2ccccc2n2nnnc12 | i | nt | nt | nt | nt | i
COc1cc2c(C(=O)N3CCN(c4cccc(C)c4)C(C)C3)cn(CC(C)C)c(=O)c2cc1OC (stereo not drawn) | i | nt | nt | nt | nt | i
CC(C)(C)NC(=O)C(c1ccncc1)N(C(=O)c1csnn1)c1ccccc1 (stereo not drawn) | i | -13% | 1% | -1% | 27% | i
COc1cc2c(cc1OC)C(COc1cc(C)cc(C)c1)N(C(=O)C(C)(C)C)CC2 (stereo not drawn) | i | nt | nt | nt | nt | i
CCN(CC)CCNC(=O)Cn1ncc2c([nH]c3ccccc32)c1=O | i | nt | nt | nt | nt | i
